Assay outcomes: PubChem, Broad Institute
PGC1a acetyl inh – inhibitors of PGC1a acetylation signal, primary screen, cell-based, U2OS, AlphaScreen, inhibitor mode. AlphaScreen anti-acetyl-lysine; with virally co-expressed GCN5 acetyltransferase. inhibition, % at 15.6 µM. actives 0.17% (n = 350,000). AID 651687, 2012;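 active means every replicate shows inhibition of at least 40%; inconclusive means mean inhibition at least 40% but some replicate below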
SIRT5 inh – SIRT5 desuccinylase inhibitors, primary screen, biochemical, fluorescence imaging, single point, set 5. inhibition, % at 15 µM. AID 652115, 2013. actives 1.1% (n = 330,000). Purified SirT5, succinyl-peptide AMC, trypsin-coupled fluorescence. NAD-dependent protein deacylase sirtuin-5, mitochondrial (Homo sapiens), Q9NXA8; in the data active means inhibition above about 15%; inconclusive means no clear call, values can overlap the other calls
Target sequence (Q9NXA8 whole entry, looked up): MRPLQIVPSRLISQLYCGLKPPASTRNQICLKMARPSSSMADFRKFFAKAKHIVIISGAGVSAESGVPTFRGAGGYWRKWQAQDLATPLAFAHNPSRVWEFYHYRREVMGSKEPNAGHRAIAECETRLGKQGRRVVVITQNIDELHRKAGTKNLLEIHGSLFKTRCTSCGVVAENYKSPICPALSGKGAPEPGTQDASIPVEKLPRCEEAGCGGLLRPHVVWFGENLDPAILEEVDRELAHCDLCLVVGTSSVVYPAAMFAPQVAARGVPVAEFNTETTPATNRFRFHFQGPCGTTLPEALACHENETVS
LGR2 antag – inhibitors of bursicon-induced LGR2 CRE-luciferase signal, primary screen, cell-based, HEK293, CRE-luciferase reporter, bursicon stimulation; Drosophila bursicon receptor LGR2 (rickets); bursicon-stimulated, 4 h; inhibition, % at 9.99 µM; actives 0.35% (n = 380,000); AID 720647, 2013;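 active means drop in luminescence signal, shown as inhibition above about 50% in the replicate tests, limit read from the data, passing the limit was not always enough; inconclusive means probably only some replicates passing the limit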;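 further: agonist challenge used bursicon conditioned medium at about half maximal strength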
EWS-Fli inh – EWS/Fli-driven NR0B1 reporter inhibitors, primary screen, A673 cells, NR0B1 luciferase, luminescence, MLPCN library; viability-normalised; inhibition, % at 12.6 µM; actives 0.67% (n = 350,000); AID 651661, 2012;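 active means mean inhibition of at least 50% after viability correction, with every replicate also passing that limit; inconclusive means mean reaches 50% but only one of two replicates passes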;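 further: firefly luciferase signal divided by Alamar Blue viability fluorescence both relative to DMSO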
PAX8 inh HTS – inhibitors of PAX8-driven TPO luciferase reporter, primary screen, RMG-I cells, single concentration | SteadyGlo, 24 h | inhibition, % at 12.6 µM | actives 1.2% (n = 360,000) | AID 652154, 2013;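 active means mean replicate inhibition at least 60% with every replicate also reaching 60%; inconclusive means only one of the two criteria is met; inactive means mean below 60% and not all replicates reaching 60%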;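 further: luciferase light reporting Pax8 driven TPO promoter activity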
Ecoli rRNA inh – reduced GFP signal of wild-type E. coli, primary screen, bacterial rRNA inhibitor project, GFP/RFP fluorescence, OD600, single point | E. coli WT GFP vs humanized-ribosome RFP mutants, 24 h; active compounds read low; DMSO median 0, no signal -100 | GFP signal change (wild-type ribosome), % (test concentration not listed) | actives 1.6% (n = 350,000) | AID 720706, 2013;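 active means significant combined selectivity score with lowered wild-type GFP, culture density cut under 30%, mutant RFP and density less affected; inactive means any of these conditions unmet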
A number is an active result; i = inactive; ? = inconclusive; nt = no result shown. Rows were chosen to be rich in hits. Some 3.4% of all compounds tested hit in one or more screens of this group.

SMILES | PGC1a acetyl inh | SIRT5 inh | LGR2 antag | EWS-Fli inh | PAX8 inh HTS | Ecoli rRNA inh
C[C@H]1CN([C@@H](C)CO)S(=O)(=O)c2ccc(C#CCC3CCCC3)cc2O[C@H]1CN(C)C(=O)CN(C)C | i | i | i | i | 64 | i
CC(C)CC#Cc1cnc2c(c1)C(=O)N([C@@H](C)CO)C[C@H](C)[C@H](CN(C)Cc1ccc(C(=O)O)cc1)O2 | i | i | i | i | nt | i
CC(C)NC(=O)Nc1ccc2c(c1)C(=O)N(C)C[C@H](C)[C@@H](CN(C)C(=O)OC(C)(C)C)O2 | nt | nt | nt | nt | nt | i
COC(=O)C[C@@H]1C[C@@H]2c3cc(NC(=O)Nc4ccc(OC)cc4)ccc3O[C@@H]2[C@@H](CO)O1 | i | i | i | nt | i | i
CCC(=O)Nc1ccc2c(c1)OC[C@@H](C)N(Cc1cccc(F)c1)C[C@@H](C)[C@H](OC)CN(C)C2=O | i | i | i | i | i | i
CN(C)CCCN(C(=O)c1ccc(Cl)s1)c1nc2cc3c(cc2s1)OCO3 | i | i | i | 57 | i | i
O=C(CCC1CCCN(Cc2ccc3c(c2)OCCO3)C1)NCc1ccc(F)c(F)c1 (stereo not drawn) | nt | i | i | i | i | i
O=C(NCC[C@@H]1CC[C@H](NC(=O)C2CC2)[C@H](CO)O1)c1cc(Cl)cc(Cl)c1 | i | 38 | i | i | nt | i
CCOc1ccc2nc(N/C(N)=N/C(=S)Nc3ccc(C)c(C)c3)nc(C)c2c1 | nt | i | i | i | 132 | i
C[C@@H]1CN([C@@H](C)CO)C(=O)c2cc(NS(=O)(=O)c3ccc(Cl)cc3)ccc2O[C@@H](C)CCCCO[C@H]1CN(C)C(=O)CCC(F)(F)F | i | i | i | nt | i | i
COCCNCC(=O)C12CC3CC(CC(C3)C1)C2 | i | 23 | i | i | nt | i
CC(C)c1cc(C(=O)OCC(=O)N2CCN(C(=O)c3ccco3)CC2)c(O)c(C(C)C)c1 | nt | i | i | i | 113.3 | i
Cc1ccc(-c2nc(-c3ccccn3)no2)cc1 | i | nt | nt | nt | nt | nt
CO[C@@H]1CN(C)C(=O)c2ccc(NC(=O)CC(F)(F)F)cc2OC[C@H](C)N(CC2CC2)C[C@@H]1C | nt | nt | nt | nt | nt | i
C[C@H]1CN([C@@H](C)CO)C(=O)c2cc(NC(=O)Cn3cnnn3)ccc2O[C@@H]1CN(C)S(=O)(=O)c1ccc(F)cc1 | i | 31 | i | i | nt | i
CC1CCCN(c2ccc([N+](=O)[O-])cc2C(=O)c2ccccc2)C1 (stereo not drawn) | nt | i | i | 59 | i | i
COCC(=O)Nc1ccc2c(c1)OC[C@@H](C)N(Cc1cccnc1)C[C@H](C)[C@H](OC)CN(C)C2=O | i | i | i | i | nt | i
O=C1C(=O)N(c2ccccc2)C(c2ccccc2[N+](=O)[O-])/C1=C(\O)c1ccccc1 (stereo not drawn) | nt | i | nt | i | i | nt
CNC(=O)C[C@@H]1CC[C@H]2[C@@H](COc3ccc(NC(=O)c4cccc(F)c4)cc3C(=O)N2C)O1 | i | i | i | i | i | i
Cc1c(CCC(=O)O)c(=O)oc2c(C)c3occ(-c4ccc(Br)cc4)c3cc12 | nt | i | i | i | i | -16
C/C(=N\NC(=O)c1cc(C)[nH]n1)c1cccs1 | i | i | nt | i | i | i
CS/C(=N\S(=O)(=O)c1cccs1)Nc1cccc(Cl)c1C | i | i | i | i | i | -44
C[C@@H]1CN(C)C(=O)c2cc([N+](=O)[O-])ccc2O[C@H]1CN(C)C(=O)OC(C)(C)C | nt | nt | nt | nt | nt | i
Cc1ccc(S(=O)(=O)N(C)C[C@H]2OCCCC[C@H](C)Oc3ccc(NS(=O)(=O)c4ccc(F)cc4)cc3C(=O)N([C@H](C)CO)C[C@@H]2C)cc1 | i | 20.5 | i | i | 80.0 | i
O=C(CN1CCOCC1)NCC[C@@H]1CC[C@H](NC(=O)c2ccc3c(c2)OCO3)[C@@H](CO)O1 | i | i | i | i | i | i
SMILES | PGC1a acetyl inh | SIRT5 inh | LGR2 antag | EWS-Fli inh | PAX8 inh HTS | Ecoli rRNA inh
Fc1ccc(-c2nnc3n2CCCCC3)cc1 | i | 17 | i | i | i | i
Cc1ccc(C23CC4CC(CC(C(=O)N(C)C)(C4)C2)C3)cc1 | i | i | i | i | i | i
C[C@@H]1CN([C@H](C)CO)C(=O)c2cc(NS(=O)(=O)c3ccc(F)cc3)ccc2O[C@@H](C)CCCCO[C@@H]1CN(C)S(=O)(=O)c1ccc(Cl)cc1 | i | 25.5 | i | i | ? | i
COc1ccc(/C=N/Nc2nc(Nc3ccccc3)nc(N3CCCC3)n2)cc1 | i | i | i | i | i | i
Cc1noc(C)c1NC(=O)Nc1ccc2c(c1)C(=O)N(C)[C@@H]1CC[C@@H](CC(=O)N(C)C)O[C@H]1CO2 | i | i | i | i | i | i
COc1ccc2c3c([nH]c2c1)[C@@H](CO)N(C(=O)c1cccc(F)c1)CC31CCN(C(=O)c2ccccc2)CC1 | i | i | i | i | nt | i
Cc1ccc(S(=O)(=O)N2[C@@H](c3ccc(Br)cc3)C(C(=O)O)=CC[C@H]2c2ccc(C(C)C)cc2)cc1 | i | 15 | i | i | i | -23
C[C@H]1CN([C@@H](C)CO)C(=O)c2cc(NC(=O)Nc3ccc(C(F)(F)F)cc3)ccc2O[C@@H]1CN(C)Cc1ccc(Cl)c(Cl)c1 | i | i | i | 58 | nt | i
C[C@H](CO)N1C[C@H](C)[C@@H](CN(C)S(=O)(=O)c2ccc(F)cc2)OCCCC[C@H](C)Oc2ccc(NS(=O)(=O)c3ccc(Cl)cc3)cc2C1=O | i | i | i | i | 90.0 | i
CC(=O)Nc1ccc2c(c1)C(=O)N(C)[C@H]1CC[C@H](CC(=O)Nc3c(F)cccc3F)O[C@@H]1CO2 | i | i | i | nt | i | i
C[C@@H]1CCCCO[C@@H](CN(C)Cc2ccccc2)[C@H](C)CN([C@H](C)CO)C(=O)c2cc(NC(=O)Nc3ccc(C(F)(F)F)cc3)ccc2O1 | i | i | i | i | 112 | i
CO[C@@H]1CC[C@@H]2CCN(C)C(=O)[C@H](C)[C@H](OC)CN(C)C(=O)c3cc(C#N)ccc3OC[C@@H]1O2 | i | i | i | i | i | i
O=C(NC1=C(NC2CCS(=O)(=O)C2)C(=O)c2ccccc2C1=O)c1ccccc1 (stereo not drawn) | nt | i | 78 | i | 96 | i
COc1ccc2c3c([nH]c2c1)[C@H](CO)N(C(=O)c1ccccc1)CC31CCN(C(=O)NC(C)C)CC1 | i | nt | i | i | nt | i
O=C(Nc1cccc2cccnc12)c1ccccc1Br | nt | i | i | i | i | -25
Cc1cccc(/C=C/C(=O)c2ccc([N+](=O)[O-])o2)c1 | nt | i | 101 | 63 | i | i
C[C@@H]1CCCCO[C@@H](CN(C)S(=O)(=O)c2ccc(F)cc2)[C@H](C)CN([C@@H](C)CO)C(=O)c2cc(NS(=O)(=O)c3ccc(Cl)cc3)ccc2O1 | i | i | i | i | i | i
COc1ccccc1CNC(=O)C(NS(=O)(=O)c1cccc2nsnc12)C(C)C (stereo not drawn) | i | 19.2 | i | i | i | i
O=C(c1cccs1)N1C[C@H](O)[C@@H](n2cc(C3CC3)nn2)C[C@@H]1c1ccccc1 | i | i | i | i | 97.8 | i
CC(Sc1nc(O)c(-c2ccccc2)c(=O)[nH]1)C(=O)Nc1ccc(Cl)cc1 (stereo not drawn) | nt | i | i | i | i | -24
CC(/C=N/NC(=O)c1cc(-c2cccn2C)n[nH]1)=C\c1ccccc1 | i | i | i | i | i | -40.4
